Test results reported in PubChem BioAssay (NCI).
The panel holds about 79,000 compounds, 15% with a hit somewhere; the sample as a whole holds those more often. Rule as the data show it: active = growth inhibition above about 70%; inactive = the rest.

Key:
[1] = NCI Yeast Anticancer Drug Screen. Data for the rad50 strain (AID 155);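 also: 0% = growth of vehicle-only cultures of the same strain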; conditions: S. cerevisiae rad50 strain growth inhibition; at 50.0 µM; active compounds read high
Summary of the method: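 Readout: growth inhibition relative to vehicle-treated cultures. Compound exposure was carried out in a genetically defined yeast strain deficient in DNA damage repair.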

[2] = NCI Yeast Anticancer Drug Screen. Data for the mec2-1 strain (AID 157); conditions: S. cerevisiae mec2-1 strain, at 50.0 µM, active compounds read high
Summary of the method: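 Compounds were applied to mec2-1 yeast cells. Their growth was then compared with that of vehicle-treated cultures to give growth inhibition.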

[3] = NCI Yeast Anticancer Drug Screen. Data for the sgs1 mgt1 strain (AID 161);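 also: 0% = growth of cultures given vehicle only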; conditions: S. cerevisiae sgs1 mgt1 strain, at 50.0 µM, active compounds read high
Summary of the method: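 This yeast growth screen uses a strain with defined DNA-repair lesions; compound-treated growth is compared with vehicle-treated growth.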

[4] = NCI Yeast Anticancer Drug Screen. Data for the cln2 rad14 strain (AID 165);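 also: 0% = growth equal to vehicle treated cultures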; conditions: S. cerevisiae cln2 rad14 strain, at 50.0 µM, active compounds read high
Summary of the method: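 Strain: cln2 rad14 yeast, altered in cell cycle control and DNA damage repair. Read-out: growth inhibition vs vehicle.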

[5] = NCI Yeast Anticancer Drug Screen. Data for the bub3 strain (AID 167); conditions: S. cerevisiae bub3 mutant strain, at 50.0 µM, active compounds read high
Summary of the method: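 Readout: yeast growth inhibition, expressed relative to vehicle-only wells. The test organism is a mutant strain from a panel with lesions in DNA repair or checkpoint genes.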

[6] = NCI Yeast Anticancer Drug Screen. Data for the mlh1 rad18 strain (AID 175); conditions: S. cerevisiae mlh1 rad18 strain growth inhibition; at 50.0 µM; active compounds read high
Summary of the method: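 A repair-deficient yeast strain is exposed to test compound, and growth is scored relative to vehicle-treated controls.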

Measured: growth inhibition

N#CCCN(CCC#N)c1ccc(/C=C2\N=C(c3cc([N+](=O)[O-])ccc3Cl)N(NC(=O)CC(=O)Nc3ccccc3Cl)C2=O)cc1
inactive: [1] -31% | [2] -28.1% | [3] -13.8% | [4] 2.5% | [5] 1.65% | [6] -18.3%

Cc1ccc(-c2nnc(NC(=O)Nc3ccc(Cl)cc3)o2)cc1
inactive: [1] 3.15% | [2] -1.45% | [3] 4.3% | [4] -60.6% | [5] -13.5% | [6] 21.8%

N#CC(=Nc1ccc2ccccc2c1)C1=C(O)c2ccccc2C1=O
inactive: [1] 15.8% | [2] -3.2% | [3] 0.2% | [4] -30.4% | [5] 10.2% | [6] 11.8%

O=S1c2ccccc2NC(c2ccc3ccccc3c2)CC1c1ccccc1 (stereo not given)
inactive: [1] -46.2% | [2] -22.1% | [3] -6.75% | [4] 1.9% | [5] 5.05% | [6] -18.2%

COC(=O)C(NC(=O)C(=O)NC(C(=O)OC)C(C)(C)S)C(C)(C)S (stereo not given)
inactive: [1] 3.85% | [2] -9.1% | [3] -2.3% | [4] -12.7% | [5] -5% | [6] 4.25%

Nc1cnc2ccccc2c1
inactive: [1] 10.2% | [2] 1.25% | [3] -8.45% | [4] -46.5% | [5] 11.8% | [6] -4.1%

O=C1NC(=O)C2(CCN(Cc3ccccc3)CC2)N1c1ccccc1
inactive: [1] 8.95% | [2] 0.1% | [3] -5.1% | [4] 6% | [5] 13.3% | [6] 3.15%

COc1ccc2nc(-c3ccccc3)c(=O)[nH]c2c1
inactive: [1] 4.1% | [2] 13.8% | [3] 24.7% | [4] 12.6% | [5] 25.1% | [6] 10.5%

CC(C)(C)C(=O)C(c1ccc(-c2cscn2)cc1)c1ccc(-c2cscn2)cc1
inactive: [1] -2% | [2] -2.8% | [3] -1.1% | [4] 1.3% | [5] -5.3% | [6] -22.2%

COC(=O)c1nc(N)nc(C(=O)OC)c1C(=O)c1cc(Cl)ccc1Cl
inactive: [1] -8.35% | [2] -7.9% | [3] -1.25% | [4] -18.2% | [5] -6.3% | [6] -5.65%

CN1CCc2[nH]nc(-c3n[nH]c4c3CN(C)CC4)c2C1
inactive: [1] 15.8% | [2] 0.85% | [3] 10.5% | [4] -0.05% | [5] -8.6% | [6] 13.6%

OCc1c(CO)c(C(F)(F)F)n2c1CCC2
inactive: [1] 9.9% | [2] -4.1% | [3] 9.15% | [4] -14.3% | [5] 9.65% | [6] 2.55%

N#Cc1cccc(N2C(=O)c3ccc(C(=O)c4ccc5c(c4)C(=O)N(c4cccc(C#N)c4)C5=O)cc3C2=O)c1
inactive: [1] -25.9% | [2] -16.3% | [3] -49.5% | [4] 23.8% | [5] -0.7% | [6] -12.3%

Cc1nc(/C=C2\C(=O)C=Cc3ccccc32)c(O)o1
inactive: [1] 7.85% | [2] -6.3% | [3] 8.35% | [4] -63% | [5] 16% | [6] 0.3%

O=[N+]([O-])C1C2CCC(C2)C1c1ccccc1 (stereo not given)
inactive: [1] 9.55% | [2] -3.75% | [3] -0.55% | [4] -2.05% | [5] 14.9% | [6] -0.2%

CC1=N/C(=C\c2ccc([N+](=O)[O-])cc2)C(=O)O1
inactive: [1] 19.9% | [2] 9.05% | [3] 2.45% | [4] 4.6% | [5] 13.2% | [6] 42.8%

CC(C)C(CN)(c1ccccc1)c1ccccc1
inactive: [1] -4.4% | [2] -7.75% | [3] -8.85% | [4] -59% | [5] -3.3% | [6] -10.9%

C(=C\C[P+](c1ccccc1)(c1ccccc1)c1ccccc1)/C[P+](c1ccccc1)(c1ccccc1)c1ccccc1
inactive: [1] 12.3% | [2] 13% | [3] 4.95% | [4] -5.55% | [5] -2.75% | [6] 27.9%

CCn1ncc2ccc(N(CO)CO)cc21
inactive: [1] -2.4% | [2] 22.1% | [3] -13.6% | [4] -20.2% | [5] -22.6% | [6] 4.1%

Cc1[nH]c2ccccc2c1C(c1cc(Cl)cc(Cl)c1O)c1c(C)[nH]c2ccccc12
inactive: [1] 29.8% | [2] 26.1% | [3] 25.8% | [4] -1.9% | [5] -5.05% | [6] 37.8%

Nc1nc2c(nc(OCc3ccccc3)n2C2OC(CO)C(O)C2O)c(=O)[nH]1 (stereo not given)
inactive: [1] 23.5% | [2] 10.8% | [3] 2.65% | [4] 8.95% | [5] 0.5% | [6] 16.1%

CC(=O)OCSc1ncnc2c1ncn2CN1CCOCC1
inactive: [1] 7.15% | [2] 2.25% | [3] -19.9% | [4] 1.8% | [5] -4.85% | [6] 7.85%

CCCCCCC[CH2][Sn]1([CH2]CCCCCCC)[O]C(=O)c2cccnc2[O]1
inactive: [1] 27.4% | [2] 7.3% | [3] 13.2% | [4] 10.3% | [5] 17.2% | [6] 19.8%

CN(C)c1nc(N)nc(CS)n1
inactive: [1] 10.8% | [2] 10.4% | [3] -9.05% | [4] 10.3% | [5] -4.15% | [6] -39.5%

Cc1csc(C)[n+]1CC(=O)c1ccccc1
inactive: [1] -10% | [2] -5.45% | [3] -8.4% | [4] -20.2% | [5] -6.1% | [6] -29.1%

Cn1c(=O)c2c(nc(NCCOC(=S)S)n2C)n(C)c1=O
inactive: [1] -44.8% | [2] 1.8% | [3] -10.3% | [4] 32.5% | [5] 5.3% | [6] 15.9%

Fc1ccccc1C(Nc1nc2ccccc2s1)Nc1nc2ccccc2s1
inactive: [1] 13.4% | [2] 6.05% | [3] -7.3% | [4] -0.3% | [5] -3.15% | [6] 1.35%

COc1nc2nccc-2c2occn12
inactive: [1] -29.4% | [2] -11.2% | [3] -16.8% | [4] -27.5% | [5] -9.6% | [6] -29.1%

CCNc1nc2ccccc2nc1NCC
inactive: [1] -18.1% | [2] -5.6% | [3] 1.45% | [4] 16.1% | [5] -13.3% | [6] 3.15%

CC(=O)OC1CC2CCCCC21 (stereo not given)
inactive: [1] 10.6% | [2] 7% | [3] -0.6% | [4] 37% | [5] 13.8% | [6] 2.3%

CC(C)CCC[C@@H](C)[C@H]1CC[C@H]2[C@@H]3CC=C4C[C@@H](OC(=O)c5cccc6c(=O)c7ccccc7[nH]c56)CC[C@]4(C)[C@H]3CC[C@]12C
inactive: [1] 12.8% | [2] 16.1% | [3] 3.3% | [4] -4.95% | [5] -3.8% | [6] -28.9%

CCCC[Si]CCCC
inactive: [1] 14.8% | [2] 10% | [3] 1.1% | [4] 14.6% | [5] 4.5% | [6] 11.2%

Cc1ccc(-c2cn3c(nc4ccccc43)c(C)n2)cc1
inactive: [1] -27.5% | [2] 5.5% | [3] 15.3% | [4] -7.95% | [5] 13% | [6] -29.5%

COC(=O)N[C@H](C(=O)O)C(C)O[Si](C)(C)C(C)(C)C (stereo not given in full)
inactive: [1] -16.2% | [2] -14% | [3] -52.6% | [4] 8.2% | [5] -33% | [6] -34.5%

CC(C)CC(=O)OC1CCCCC1C1CCCCC1 (stereo not given)
inactive: [1] -2.1% | [2] -6.35% | [3] 12.3% | [4] 7.25% | [5] 13.4% | [6] -4%

CCOC(=O)Cn1c(=O)c2nc(SC)sc2n(-c2ccccc2)c1=O
inactive: [1] -19.9% | [2] 10.8% | [3] -37.1% | [4] 6.9% | [5] -1.45% | [6] 9.4%

COc1ccc(N(CN2C(=O)CCC2=O)CS(=O)(=O)c2ccc(Cl)cc2)cc1
inactive: [1] 16.6% | [2] 0.2% | [3] 11.5% | [4] 14.9% | [5] -3.75% | [6] -16.4%

COc1ccccc1C(=O)N/N=C\c1c[nH]c2ccccc12
inactive: [1] -3.35% | [2] 2.05% | [3] -4.85% | [4] -6.25% | [5] -5.15% | [6] -8.3%

O=C1Nc2ccc(Br)cc2C1(O)Cc1cccc([N+](=O)[O-])c1 (stereo not given)
inactive: [1] 7.35% | [2] 12.2% | [3] 13.5% | [4] 3.55% | [5] -12.9% | [6] 11.8%

C/C(=N\O)C(=O)c1cccc([N+](=O)[O-])c1
inactive: [1] 12% | [2] 8.3% | [3] 15.4% | [4] 2.75% | [5] -7.45% | [6] 27.1%
